Holding throughout (experiment): NCI-60 one-dose screen, 48 h (100 = growth as untreated, 0 = no growth, -100 = all killed)
Conditions in all cases: 10 µM unless noted

Experiment [1] deals with BT-549 breast.
Experiment [2] concerns MDA-MB-435 melanoma.
Experiment [3] relates to SW-620 colon.
In experiment [4] the test system is MCF7 breast.
Experiment [5] relates to HCT-116 colon.
For experiment [6], the system named is HCC-2998 colon.
Experiment [7] has as its system KM12 colon.

The panel holds about 83,000 compounds, 20% with a hit somewhere; the sample as a whole holds those more often.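 Cells were grown in 96-well plates and exposed to the test compound at a single concentration for 48 hours; results are reported as percent growth, with values below 10 considered active.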 Unmarked numbers belong to inactive results. Activity calls are given as the source filed them.

On to `C[C@]12CCc3nc(Nc4ccccc4)sc3C1=CC[C@@H]1[C@@H]2CC[C@]2(C)/C(=N/NC(N)=S)CC[C@@H]12`, for which the growth in experiment [1] was 35.4%; in experiment [2], 30.8%; in experiment [3], 18.2%; in experiment [4] it was 24.3%; in experiment [5], -46.2% (active); in experiment [6] it was 84.9%. In addition, in experiment [7], the growth is 33.5%.

As for `N#Cc1c(N2CCOCC2)nc(=S)[nH]c1-c1ccco1`, the growth is 60.4% in experiment [1]; 86.3% in experiment [2]; 83.8% in experiment [3]; 26.7% in experiment [4]; 82.4% in experiment [5]; -21% (active) in experiment [6]. Further, the growth in experiment [7] was 65.3%.

For `Cc1ccc(Oc2c(/C=N/NC(=O)Cn3c(=O)sc4ccccc43)c(C)nn2-c2ccccc2)cc1`, the growth in experiment [2] was 61.7%; in experiment [3] it was 68.4%; in experiment [4], 31.1%; in experiment [5] it was 37%; in experiment [6], 69.2%; in experiment [7], 49.3%.

Consider `CC(C)c1ccc(C(=O)Nc2nc3ccc(O)cc3s2)cc1`, for which the growth was 55.5% in experiment [1]; 22% in experiment [2]; 16% in experiment [3]; 9.03% (active) in experiment [4]; 39.6% in experiment [5]; -8.31% (active) in experiment [6]. The growth in experiment [7] was 15.7%.

Consider `CC1Cc2c(Cl)ncnc2N(C)c2ccc(Cl)cc21` (centres undefined), for which the growth is 3.3% (active) in experiment [2]; 6.73% (active) in experiment [3]; 7.64% (active) in experiment [4]; 7.96% (active) in experiment [5]; 36.9% in experiment [6]; 10.1% in experiment [7].

`Nc1nc(Nc2ccccc2)c2ncn(Cc3ccc4c(c3)OCO4)c2n1`: the growth in experiment [2] is -23.4% (active); in experiment [3] it was 23.1%; in experiment [4], 21.3%; in experiment [5], 35.2%; in experiment [6], 71%; in experiment [7] it was 26.2%.

With `CCCCCCCCCCCCCCNC(=O)Nc1ccc(Cl)c(Cl)c1`, the growth was 24.7% in experiment [1]; 18.3% in experiment [2]; 32.9% in experiment [3]; 30% in experiment [4]; 23.6% in experiment [5]; 14.5% in experiment [6]. Besides, the growth in experiment [7] is 35.8%.

Take `CC/C=C(\C)C(CCC)(CN=O)C(=O)OCC` (centres undefined): the growth in experiment [1] was 112%; in experiment [2] it was 117%; in experiment [3] it was 109%; in experiment [4] it was 102%; in experiment [5] it was 92.2%; in experiment [6] it was 96.2%. Moreover, the growth in experiment [7] is 112%.

As to `CC1Cc2c(Cl)ncnc2N(C)c2ccccc21` (centres undefined), the growth was 14.9% in experiment [2]; 14% in experiment [3]; 14.1% in experiment [4]; 12.9% in experiment [5]; 34.5% in experiment [6]; 11.3% in experiment [7].

Take `NC(=S)Cc1ccccc1`: the growth was 110% in experiment [1]; 97.7% in experiment [2]; 102% in experiment [3]; 91% in experiment [4]; 104% in experiment [5]; 107% in experiment [6]. Moreover, the growth in experiment [7] was 101%.

`Cc1ccc(-c2cc(O)c(-c3ccc(C)cc3C)cc2O)c(C)c1`: the growth is 66.5% in experiment [2]; 56.5% in experiment [3]; 49.2% in experiment [4]; 23.9% in experiment [5]; 77.7% in experiment [6]; 55.3% in experiment [7].

In the case of `COCCCNc1nc(NC(=O)c2cc(OC)cc(OC)c2)cc(-c2cccnc2)n1`, the growth in experiment [2] was 100%; in experiment [4] it was 97.8%; in experiment [5] it was 90.3%; in experiment [6], 110%; in experiment [7], 103%.

For `COc1cc(-c2nc(SCCC(C)C)nc(Nc3ccccc3)c2C#N)cc(OC)c1OC`, the growth in experiment [1] is 96.4%; in experiment [2] it was 92.9%; in experiment [3], 104%; in experiment [4], 92.7%; in experiment [5], 91.7%; in experiment [6] it was 116%. In experiment [7], the growth was 100%.

Source of the values: PubChem BioAssay (NCI).
